Bioassay records from PubChem.
The list is a sample of the results.
aSyn 5UTR act = Activators working through SNCA 5'UTR binding (MLPCN); alpha-synuclein 5'UTR reporter, activators screen; activity score, % (tested at 7.5 µM), hits read low; 300,000 tested, 7.1% active; AID 1814; in the data active = activity score below about -60%
Large screens that a line does not name were inactive.

CC(/C=N/NC(=O)c1ccccc1F)=C\c1ccccc1	aSyn 5UTR act -137.8
C(=C/c1nccc2c1[nH]c1ccccc12)/c1ccc2c(c1)OCO2	aSyn 5UTR act -132
CCCCCCCCCCCCCCCC[N+](C)(C)CC	none
O=C(Nc1ccccc1C(F)(F)F)c1cc2ncc(CCCl)cn2n1	aSyn 5UTR act -81
COc1ccc(Nc2n[nH]c(C)c2[N+](=O)[O-])cc1	aSyn 5UTR act -102
CCc1ccc(C2=NN(C(C)=O)C(c3ccco3)C2)cc1 (stereo not drawn)	aSyn 5UTR act -202.4
CC(C)(C)C(=O)Oc1ccc2cc(-c3ccc4ccccc4n3)c(=O)oc2c1	aSyn 5UTR act -157
COc1ccc(COc2ccc3ccc(=O)oc3c2)cc1	aSyn 5UTR act -232
Cc1ccc(C(=O)Nc2ccc(S(=O)(=O)NCc3ccco3)cc2)cc1	aSyn 5UTR act -92.2
CC(=O)Nc1ccc(Oc2nc(-c3ccccn3)nc3ccccc23)cc1	aSyn 5UTR act -115
O=C(Nc1cc2c(ccc3ccccc32)oc1=O)C1CCCCC1	aSyn 5UTR act -62
COc1cc(NC(=O)c2c(F)cccc2F)nc(OC)n1	aSyn 5UTR act -117.4
O=C(Nc1ccc(N2CCN(C(=O)c3ccccc3)CC2)cc1)c1ccc(Br)o1	aSyn 5UTR act -69.4
O=C(CSc1ccc(-c2ccccn2)nn1)N1CCCCC1	aSyn 5UTR act -66
Nc1ccccc1-c1nc2ccccc2s1	aSyn 5UTR act -240
COc1ccc(OC)c(NC(=O)c2cc(-c3c(C)cc(C)cc3O)n[nH]2)c1	aSyn 5UTR act -112
Cc1ccc(Nc2nnc(SCC(=O)Nc3cccc(S(=O)(=O)N4CCCCC4)c3)s2)cc1	aSyn 5UTR act -119
CCc1cc(C(=O)NNC(=S)Nc2cccc(C)c2)cs1	aSyn 5UTR act -130
Oc1ccc2ccccc2c1CNc1cnc2ccccc2c1	aSyn 5UTR act -97
CC(=O)c1cccc(NC(=O)CN2C(=O)COc3ccc(S(=O)(=O)N4CCOCC4)cc32)c1	none
Cc1ccc(Nc2nnc(-c3ccc4c(c3)OCO4)o2)c(C)c1	aSyn 5UTR act -93
CC(=O)O[C@]1(C(C)=O)CC[C@H]2[C@@H]3C=CC4=CC(=O)C=C[C@]4(C)[C@H]3CC[C@@]21C	aSyn 5UTR act -83
Cc1ccc(N=Nc2c(C)[nH]n(C(N)=S)c2=O)cc1C	aSyn 5UTR act -258
COc1cccc(/C=N/NC(=O)c2cc3c(OC)cccc3[nH]2)c1O	none
CCC(=O)Nc1ccc(-c2ccc(N3CCC(C)CC3)nn2)cc1	aSyn 5UTR act -96
O=C(Nc1nnc(-c2ccco2)s1)C1CC1	aSyn 5UTR act -76.3
CC(=O)Nc1ccc(N=C(C2=C(O)c3ccccc3C2=O)c2ccccc2)cc1	aSyn 5UTR act -64
COc1cccc(NC(=O)NC2CCCCCCC2)c1	aSyn 5UTR act -132
c1ccc(CCNc2ncnc3nc[nH]c23)cc1	aSyn 5UTR act -113
Clc1ccc(Nc2nc3cccnc3s2)cc1	aSyn 5UTR act -144
Nc1ccccc1SCc1csc(-c2ccc(Cl)cc2)n1	aSyn 5UTR act -72
CCN(CC)S(=O)(=O)c1cc(NC(=O)Cn2ncc(Cl)c(Cl)c2=O)ccc1C	aSyn 5UTR act -99
O=C(CC(=O)c1ccccc1)Nc1ccc(Cl)cc1	aSyn 5UTR act -174
S=C(NCCN1CCOCC1)Nc1ccc(-c2nc3ccccc3[nH]2)cc1	aSyn 5UTR act -129
COC(=O)c1ccc(OCCOc2ccccc2)cc1	aSyn 5UTR act -131
CC(=O)NC(=S)Nc1sc2c(c1C#N)CCCCC2	aSyn 5UTR act -120
COc1ccc(/C=C/C(=O)NC2CCCCCCC2)cc1S(=O)(=O)N1CCOCC1	aSyn 5UTR act -112
N#Cc1ccsc1NC(=O)COC(=O)c1ccc(NC(N)=O)cc1	aSyn 5UTR act -78
Cc1nnc(NC(=O)c2cccc(Br)c2)s1	aSyn 5UTR act -96
COc1ccc(-n2c(C)cc(C(=O)CSc3ccc(NC(C)=O)cc3)c2C)cc1	aSyn 5UTR act -89.1
Cc1cc(C(=O)Cn2nnc3ccccc3c2=O)c(C)n1-c1ccccc1F	none
COc1ccc(OC)c(/C=C/C(=O)NC2=NCCS2)c1	aSyn 5UTR act -71
O=C(CCCOc1ccccc1)Nc1nc2ccccc2[nH]1	aSyn 5UTR act -114.7
CCc1ccc(Nc2ncnc3nc[nH]c23)cc1	aSyn 5UTR act -70
Cn1ccnc1Sc1ccc(/C=N/NC(=O)c2ccccc2O)cc1[N+](=O)[O-]	aSyn 5UTR act -62
CCOc1ccccc1C(=O)Nc1nnc(C(C)C)s1	aSyn 5UTR act -176
O=C(CN1C(=O)c2ccccc2S1(=O)=O)c1ccc(O)c(O)c1	none
Nc1nc(CCOc2ccc(F)cc2)cs1	aSyn 5UTR act -112
Cc1ccc(NC(=O)c2onc(C)c2Cl)cc1	aSyn 5UTR act -151
c1ccc(-c2nc3ccccc3[nH]2)nc1	aSyn 5UTR act -81.0
Cc1cccc(NCc2ccc(Br)cc2)n1	aSyn 5UTR act -66
O=C(CC(=O)Nc1ccccc1)Nc1ccccc1	aSyn 5UTR act -69
c1ccc(-c2csc(Nc3ccccn3)n2)cc1	aSyn 5UTR act -107
NC(=O)CSc1nc(-c2ccccc2Cl)ns1	aSyn 5UTR act -121
Cc1ccc2nc(C(O)C(O)c3nc4ccc(C)cc4[nH]3)[nH]c2c1 (stereo not drawn)	aSyn 5UTR act -159.0
